This passage reports residual activity results from ChEMBL document CHEMBL2218924, “A broad activity screen in support of a chemogenomic map for kinase signalling research and drug discovery” (Biochem J, 2013).

Assay [1] has as its target Serine/threonine-protein kinase MRCK beta (Homo sapiens) (UniProt Q9Y5S2). As to conditions: at 1 µM.
Assay [2] has the same target. The following applies: at 10 µM.
Assay [3] addresses Ribosomal protein S6 kinase alpha-5 (Homo sapiens) (UniProt O75582). The following applies: at 1 µM.
Assay [4] shares this target. As to conditions: at 10 µM.
Assay [5] has as its target Ribosomal protein S6 kinase alpha-4 (Homo sapiens) (UniProt O75676). As to conditions: at 1 µM.
Assay [6] has the same target. The following applies: at 10 µM.
The target in assay [7] is SRSF protein kinase 3 (Homo sapiens) (UniProt Q9UPE1). The following applies: at 1 µM.
The target is the same in assay [8]. As to conditions: at 10 µM.
The target of assay [9] is T1, Serine/threonine-protein kinase 4 (Homo sapiens) (UniProt Q13043).
T1 sequence (whole entry): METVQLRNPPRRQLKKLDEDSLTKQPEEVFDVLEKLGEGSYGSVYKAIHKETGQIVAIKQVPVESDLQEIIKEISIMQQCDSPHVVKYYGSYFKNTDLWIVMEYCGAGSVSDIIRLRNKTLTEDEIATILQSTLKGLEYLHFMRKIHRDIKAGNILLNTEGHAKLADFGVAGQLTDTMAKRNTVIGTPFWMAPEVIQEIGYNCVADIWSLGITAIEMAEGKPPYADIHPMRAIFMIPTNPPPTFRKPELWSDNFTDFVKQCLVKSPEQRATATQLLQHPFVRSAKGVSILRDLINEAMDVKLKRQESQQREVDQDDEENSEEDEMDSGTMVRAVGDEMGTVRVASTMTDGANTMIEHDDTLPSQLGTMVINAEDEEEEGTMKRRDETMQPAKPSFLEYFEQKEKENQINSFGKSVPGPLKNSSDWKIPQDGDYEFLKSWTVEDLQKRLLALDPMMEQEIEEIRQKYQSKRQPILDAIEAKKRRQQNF
As to conditions: at 1 µM.

Assay [10] has as its target T1, Serine/threonine-protein kinase 4 (Homo sapiens). As to conditions: at 10 µM.
The target of assay [11] is T2, Serine/threonine-protein kinase 3 (Homo sapiens) (UniProt Q13188).
T2 sequence (whole entry): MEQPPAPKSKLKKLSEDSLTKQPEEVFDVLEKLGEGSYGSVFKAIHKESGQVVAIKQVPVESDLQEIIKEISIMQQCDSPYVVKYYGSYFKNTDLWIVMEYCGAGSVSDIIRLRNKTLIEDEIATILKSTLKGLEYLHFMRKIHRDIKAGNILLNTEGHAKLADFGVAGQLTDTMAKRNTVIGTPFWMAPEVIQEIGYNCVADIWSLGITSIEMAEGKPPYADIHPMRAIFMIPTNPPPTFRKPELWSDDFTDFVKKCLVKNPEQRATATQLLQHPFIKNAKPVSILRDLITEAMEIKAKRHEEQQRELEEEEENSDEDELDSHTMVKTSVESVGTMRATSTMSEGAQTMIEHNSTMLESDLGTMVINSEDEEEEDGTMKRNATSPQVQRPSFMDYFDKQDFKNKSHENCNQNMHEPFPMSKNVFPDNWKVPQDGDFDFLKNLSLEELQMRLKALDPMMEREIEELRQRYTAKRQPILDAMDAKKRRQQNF
The following applies: at 1 µM.

The target in assay [12] is T2, Serine/threonine-protein kinase 3 (Homo sapiens). As to conditions: at 10 µM.
Assay [13] has as its target Serine/threonine-protein kinase 24 (Homo sapiens) (UniProt Q9Y6E0). The following applies: at 1 µM.
For assay [14] the target is unchanged. As to conditions: at 10 µM.
The target of assay [15] is T3, Tyrosine-protein kinase Mer (Homo sapiens) (UniProt Q12866).
T3 sequence (whole entry): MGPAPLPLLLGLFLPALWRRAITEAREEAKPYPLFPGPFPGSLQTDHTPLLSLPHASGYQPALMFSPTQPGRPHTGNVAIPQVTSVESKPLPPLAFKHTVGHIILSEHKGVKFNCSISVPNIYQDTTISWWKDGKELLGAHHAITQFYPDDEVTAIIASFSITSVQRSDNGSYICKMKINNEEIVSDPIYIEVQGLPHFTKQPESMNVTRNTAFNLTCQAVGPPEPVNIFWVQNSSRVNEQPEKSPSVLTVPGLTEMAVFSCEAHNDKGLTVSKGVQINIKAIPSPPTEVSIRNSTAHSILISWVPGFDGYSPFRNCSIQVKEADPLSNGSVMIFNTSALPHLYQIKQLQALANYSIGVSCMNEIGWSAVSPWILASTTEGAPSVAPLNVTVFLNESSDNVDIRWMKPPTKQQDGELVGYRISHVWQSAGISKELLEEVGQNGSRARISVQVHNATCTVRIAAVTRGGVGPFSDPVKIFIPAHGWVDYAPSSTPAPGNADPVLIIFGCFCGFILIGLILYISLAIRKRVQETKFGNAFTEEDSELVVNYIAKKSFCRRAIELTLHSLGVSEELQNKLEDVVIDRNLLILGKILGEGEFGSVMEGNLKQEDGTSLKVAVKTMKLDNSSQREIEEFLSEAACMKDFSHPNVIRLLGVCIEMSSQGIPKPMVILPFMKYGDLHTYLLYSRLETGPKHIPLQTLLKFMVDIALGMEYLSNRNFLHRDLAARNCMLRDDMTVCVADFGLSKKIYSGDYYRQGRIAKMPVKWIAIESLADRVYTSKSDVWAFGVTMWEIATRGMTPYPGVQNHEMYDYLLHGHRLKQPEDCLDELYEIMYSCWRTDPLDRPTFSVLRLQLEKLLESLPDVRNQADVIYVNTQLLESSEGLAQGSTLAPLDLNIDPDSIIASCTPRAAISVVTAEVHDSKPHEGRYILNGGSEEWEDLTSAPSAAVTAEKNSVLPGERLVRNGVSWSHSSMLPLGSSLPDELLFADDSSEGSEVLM
The following applies: at 1 µM.

Assay [16] concerns the target T3, Tyrosine-protein kinase Mer (Homo sapiens). As to conditions: at 10 µM.
In assay [17] the target is Hepatocyte growth factor receptor (Homo sapiens) (UniProt P08581). As to conditions: at 1 µM.
Hepatocyte growth factor receptor (Homo sapiens), sequence (P08581 whole entry): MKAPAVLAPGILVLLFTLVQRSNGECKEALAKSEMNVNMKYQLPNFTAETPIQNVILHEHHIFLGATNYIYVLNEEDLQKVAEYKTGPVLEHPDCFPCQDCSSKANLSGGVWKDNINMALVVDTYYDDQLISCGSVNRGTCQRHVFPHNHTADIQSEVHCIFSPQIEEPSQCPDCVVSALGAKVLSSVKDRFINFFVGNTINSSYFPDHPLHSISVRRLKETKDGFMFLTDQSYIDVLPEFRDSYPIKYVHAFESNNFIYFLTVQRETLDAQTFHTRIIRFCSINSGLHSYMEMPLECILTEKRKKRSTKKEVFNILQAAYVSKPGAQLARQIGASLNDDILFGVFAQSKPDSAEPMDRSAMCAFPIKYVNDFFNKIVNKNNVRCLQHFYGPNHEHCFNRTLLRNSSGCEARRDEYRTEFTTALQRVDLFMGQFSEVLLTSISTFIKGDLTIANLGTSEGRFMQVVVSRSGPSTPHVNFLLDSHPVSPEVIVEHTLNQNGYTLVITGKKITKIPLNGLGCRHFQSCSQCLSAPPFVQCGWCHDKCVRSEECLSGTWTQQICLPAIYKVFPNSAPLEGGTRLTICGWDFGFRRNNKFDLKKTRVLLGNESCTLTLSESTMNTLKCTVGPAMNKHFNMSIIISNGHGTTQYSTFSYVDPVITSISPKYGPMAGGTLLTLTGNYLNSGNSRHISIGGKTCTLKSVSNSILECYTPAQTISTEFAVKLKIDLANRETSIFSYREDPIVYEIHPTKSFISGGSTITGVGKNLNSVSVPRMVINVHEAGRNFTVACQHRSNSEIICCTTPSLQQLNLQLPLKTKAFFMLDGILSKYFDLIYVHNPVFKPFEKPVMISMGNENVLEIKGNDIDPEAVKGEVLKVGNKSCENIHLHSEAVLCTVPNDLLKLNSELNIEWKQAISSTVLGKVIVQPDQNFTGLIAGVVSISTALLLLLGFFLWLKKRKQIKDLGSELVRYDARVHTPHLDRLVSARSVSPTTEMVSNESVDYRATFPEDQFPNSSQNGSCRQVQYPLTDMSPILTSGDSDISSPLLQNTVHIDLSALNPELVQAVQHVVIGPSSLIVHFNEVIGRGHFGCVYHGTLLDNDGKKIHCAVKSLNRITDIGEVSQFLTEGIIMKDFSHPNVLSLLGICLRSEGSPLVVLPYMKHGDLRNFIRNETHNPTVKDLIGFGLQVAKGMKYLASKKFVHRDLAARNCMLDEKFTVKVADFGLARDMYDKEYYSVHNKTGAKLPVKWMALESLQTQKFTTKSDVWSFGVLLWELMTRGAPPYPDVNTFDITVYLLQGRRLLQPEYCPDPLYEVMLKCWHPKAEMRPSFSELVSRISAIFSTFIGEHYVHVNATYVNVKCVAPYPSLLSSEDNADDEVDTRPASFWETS
The target is the same in assay [18]. The following applies: at 10 µM.
The target in assay [19] is MAP kinase-interacting serine/threonine-protein kinase 2 (Homo sapiens) (UniProt Q9HBH9). The following applies: at 1 µM.
MAP kinase-interacting serine/threonine-protein kinase 2 (Homo sapiens), sequence (Q9HBH9 whole entry, looked up): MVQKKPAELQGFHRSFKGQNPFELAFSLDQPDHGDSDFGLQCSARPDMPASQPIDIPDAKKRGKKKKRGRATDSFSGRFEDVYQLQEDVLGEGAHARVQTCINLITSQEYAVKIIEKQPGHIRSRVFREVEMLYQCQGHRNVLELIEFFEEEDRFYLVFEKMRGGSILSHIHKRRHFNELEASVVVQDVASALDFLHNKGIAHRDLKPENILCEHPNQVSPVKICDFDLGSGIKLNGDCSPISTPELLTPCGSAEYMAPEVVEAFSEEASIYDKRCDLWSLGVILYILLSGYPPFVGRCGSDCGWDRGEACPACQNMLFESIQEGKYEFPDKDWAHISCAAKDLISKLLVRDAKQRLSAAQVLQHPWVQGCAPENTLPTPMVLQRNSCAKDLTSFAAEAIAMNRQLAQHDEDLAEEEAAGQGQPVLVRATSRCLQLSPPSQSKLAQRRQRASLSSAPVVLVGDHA
Assay [20] has the same target. As to conditions: at 10 µM.

Serine/threonine-protein kinase MRCK beta (Homo sapiens), sequence (Q9Y5S2 whole entry): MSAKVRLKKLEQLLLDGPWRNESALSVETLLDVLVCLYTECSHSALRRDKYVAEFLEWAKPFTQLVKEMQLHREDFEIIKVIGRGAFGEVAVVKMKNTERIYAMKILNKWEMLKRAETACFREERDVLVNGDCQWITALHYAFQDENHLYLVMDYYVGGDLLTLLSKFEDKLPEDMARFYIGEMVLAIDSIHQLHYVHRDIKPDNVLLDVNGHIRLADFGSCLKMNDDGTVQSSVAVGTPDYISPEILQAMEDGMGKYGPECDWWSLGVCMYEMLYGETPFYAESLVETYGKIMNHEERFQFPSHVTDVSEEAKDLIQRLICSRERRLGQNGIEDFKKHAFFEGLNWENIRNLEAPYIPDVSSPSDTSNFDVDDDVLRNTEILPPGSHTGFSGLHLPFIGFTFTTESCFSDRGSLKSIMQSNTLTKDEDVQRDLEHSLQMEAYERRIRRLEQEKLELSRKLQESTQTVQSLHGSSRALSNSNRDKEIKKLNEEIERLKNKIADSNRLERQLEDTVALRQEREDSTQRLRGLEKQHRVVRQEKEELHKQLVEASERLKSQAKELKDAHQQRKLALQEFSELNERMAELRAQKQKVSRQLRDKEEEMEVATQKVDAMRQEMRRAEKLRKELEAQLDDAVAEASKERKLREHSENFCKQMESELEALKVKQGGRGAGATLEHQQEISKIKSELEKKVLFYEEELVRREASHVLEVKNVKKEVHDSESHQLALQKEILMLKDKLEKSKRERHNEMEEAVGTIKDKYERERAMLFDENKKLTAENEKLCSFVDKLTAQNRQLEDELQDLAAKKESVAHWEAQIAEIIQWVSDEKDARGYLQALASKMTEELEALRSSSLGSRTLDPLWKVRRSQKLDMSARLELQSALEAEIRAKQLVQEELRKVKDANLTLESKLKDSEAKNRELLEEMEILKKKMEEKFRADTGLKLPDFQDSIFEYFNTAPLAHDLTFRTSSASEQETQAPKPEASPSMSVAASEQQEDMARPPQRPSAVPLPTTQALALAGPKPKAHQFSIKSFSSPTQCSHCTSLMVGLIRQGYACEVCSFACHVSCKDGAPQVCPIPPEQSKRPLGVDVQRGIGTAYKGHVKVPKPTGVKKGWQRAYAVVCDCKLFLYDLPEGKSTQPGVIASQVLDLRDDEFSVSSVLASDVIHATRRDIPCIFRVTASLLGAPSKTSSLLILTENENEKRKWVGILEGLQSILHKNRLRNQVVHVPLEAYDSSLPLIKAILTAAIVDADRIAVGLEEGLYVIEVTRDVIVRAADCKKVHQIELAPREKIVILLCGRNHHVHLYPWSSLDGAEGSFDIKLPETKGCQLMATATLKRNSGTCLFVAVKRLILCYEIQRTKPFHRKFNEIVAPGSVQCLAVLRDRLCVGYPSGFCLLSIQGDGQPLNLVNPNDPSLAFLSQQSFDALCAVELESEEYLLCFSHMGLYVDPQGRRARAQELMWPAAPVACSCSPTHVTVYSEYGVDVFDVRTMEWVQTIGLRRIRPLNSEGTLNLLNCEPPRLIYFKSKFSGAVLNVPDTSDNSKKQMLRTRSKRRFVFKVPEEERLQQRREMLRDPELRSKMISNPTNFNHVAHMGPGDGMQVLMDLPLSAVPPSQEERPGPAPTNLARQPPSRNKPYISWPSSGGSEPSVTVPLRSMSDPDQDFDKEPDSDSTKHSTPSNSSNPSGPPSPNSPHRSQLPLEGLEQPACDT
Ribosomal protein S6 kinase alpha-4 (Homo sapiens), sequence (O75676 whole entry, looked up): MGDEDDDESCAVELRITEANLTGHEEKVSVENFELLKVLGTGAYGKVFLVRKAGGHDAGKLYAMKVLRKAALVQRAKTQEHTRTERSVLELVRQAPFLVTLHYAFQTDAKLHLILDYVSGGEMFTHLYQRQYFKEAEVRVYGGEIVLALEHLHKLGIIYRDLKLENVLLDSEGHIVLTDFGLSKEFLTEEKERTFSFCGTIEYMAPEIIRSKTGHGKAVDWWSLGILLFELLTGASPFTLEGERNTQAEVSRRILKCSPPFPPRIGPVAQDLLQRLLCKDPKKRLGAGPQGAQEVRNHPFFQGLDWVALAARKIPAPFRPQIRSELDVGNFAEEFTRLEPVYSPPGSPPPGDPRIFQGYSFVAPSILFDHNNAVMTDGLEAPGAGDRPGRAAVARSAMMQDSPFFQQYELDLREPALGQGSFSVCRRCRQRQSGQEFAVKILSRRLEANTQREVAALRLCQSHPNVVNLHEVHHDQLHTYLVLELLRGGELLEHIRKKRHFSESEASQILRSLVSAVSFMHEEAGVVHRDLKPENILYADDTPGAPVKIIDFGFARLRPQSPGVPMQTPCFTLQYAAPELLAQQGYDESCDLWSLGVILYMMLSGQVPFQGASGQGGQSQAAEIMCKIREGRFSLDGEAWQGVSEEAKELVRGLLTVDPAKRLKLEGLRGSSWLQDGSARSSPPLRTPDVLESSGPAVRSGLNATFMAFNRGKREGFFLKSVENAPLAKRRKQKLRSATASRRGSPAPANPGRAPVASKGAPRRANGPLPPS
Serine/threonine-protein kinase 24 (Homo sapiens), sequence (Q9Y6E0 whole entry, looked up): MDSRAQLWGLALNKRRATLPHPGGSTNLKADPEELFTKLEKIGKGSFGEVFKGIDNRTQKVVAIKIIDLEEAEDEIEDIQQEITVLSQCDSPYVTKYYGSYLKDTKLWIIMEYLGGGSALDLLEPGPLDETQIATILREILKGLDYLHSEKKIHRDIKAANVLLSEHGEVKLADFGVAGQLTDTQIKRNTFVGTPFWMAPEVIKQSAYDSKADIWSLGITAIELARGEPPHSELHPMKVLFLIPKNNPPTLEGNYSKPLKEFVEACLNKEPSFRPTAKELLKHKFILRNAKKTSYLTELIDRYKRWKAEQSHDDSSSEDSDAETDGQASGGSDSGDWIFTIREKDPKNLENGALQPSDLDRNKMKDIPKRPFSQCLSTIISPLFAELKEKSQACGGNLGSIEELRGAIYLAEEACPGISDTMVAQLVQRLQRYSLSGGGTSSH

A word on the residual activity: it is the signal under treatment as a percentage of the control signal. On to `O=C1NC(=O)c2cc(Nc3ccc(F)cc3)c(Nc3ccc(F)cc3)cc21`, for which the residual activity in [1] turned out to be 79%; in [2], 64%; in assay [3] it was 128%; in assay [4], 93%; in assay [5] it was 97%; in assay [6], 91%. Moreover, the residual activity is 106% in assay [7]; 84% in assay [8]; 92% in assay [9]; 100% in [10]; 100% in assay [11]; 68% in assay [12]. Also, the residual activity in assay [13] is 68%; in assay [14], 54%; in assay [15] it was 105%; in assay [16], 93%; in assay [17], 89%; in assay [18] it was 59%. In addition, the figures for the residual activity in [19] and in assay [20] were 106% and 86%, respectively.
As for `N#C/C(=C(\N)Sc1ccc(N)cc1)c1ccccc1C(F)(F)F`, the residual activity was 94% in assay [1]; 98% in assay [2]; 85% in assay [3]; 95% in [4]; 97% in assay [5]; 84% in assay [6]. In addition, the residual activity in [7] stood at 109%; in [8] it was 95%; in [9], 105%; in [10], 104%; in assay [11] it was 76%; in assay [12], 80%. Also, the residual activity came out at 70% in assay [13]; 62% in [14]; 94% in [15]; 94% in assay [16]; 98% in [17]; 90% in [18]. Moreover, the residual activity stood at 102% in assay [19] and 106% in [20].
Regarding `Cc1ccc(NC2=CC(=O)c3sc(C)nc3C2=O)cc1`, the residual activity in assay [1] turned out to be 87%; in assay [2], 86%; in assay [3] it was 106%; in [4], 113%; in assay [5], 96%; in assay [6], 90%. Besides, the residual activity came to 101% in assay [7]; 103% in [8]; 72% in assay [9]; 111% in assay [10]; 109% in [11]; 100% in assay [12]. The residual activity in assay [13] was 78%; in assay [14] it was 83%; in assay [15], 98%; in assay [16] it was 110%; in assay [17], 91%; in assay [18] it was 118%. The residual activity in [19] was determined as 98%; in assay [20] it was 110%.
As to `CCC(=O)Nc1ccc2ncnc(Nc3cccc(Br)c3)c2c1`, the residual activity in assay [1] turned out to be 89%; in [2] it was 77%; in [3] it was 113%; in [4] it was 112%; in assay [5], 94%; in assay [6], 116%. The residual activity worked out at 94% in assay [7]; 84% in assay [8]; 91% in assay [9]; 95% in [10]; 121% in assay [11]; 91% in assay [12]. Besides, the residual activity in assay [13] was found to be 69%; in assay [14], 69%; in [15] it was 108%; in assay [16] it was 86%; in [17] it was 99%; in assay [18] it was 100%. Besides, the residual activity in assay [19] was found to be 30%; in [20], 9%.
On to `Oc1ccc(-c2nc(-c3ccc(F)cc3)c(-c3ccncc3)[nH]2)cc1`, for which the residual activity in assay [1] was determined as 105%; in assay [2], 92%; in assay [3], 102%; in assay [4], 98%; in assay [5], 77%; in assay [6] it was 43%. In addition, the residual activity in assay [7] was determined as 120%; in [8], 110%; in assay [9] it was 92%; in assay [10] it was 113%; in [11], 108%; in [12] it was 90%. Further, the residual activity in assay [13] is 93%; in assay [14] it was 77%; in assay [15], 110%; in [16], 96%; in assay [17], 117%; in [18], 37%. In addition, the results for the residual activity in assay [19] and in [20] were 117% and 94%, respectively.
For the molecule `CC[n+]1c(/C=C/N(C)c2ccccc2)n(-c2ccccc2)c2ccc(-c3nc4ccccc4s3)cc21`, the residual activity came out at 98% in assay [1]; 83% in assay [2]; 139% in assay [3]; 99% in assay [4]; 108% in assay [5]; 96% in assay [6]. In addition, the residual activity in [7] was determined as 107%; in assay [8], 82%; in assay [9], 103%; in [10], 73%; in assay [11], 109%; in assay [12], 71%. The residual activity in [13] worked out at 78%; in [14], 79%; in [15] it was 113%; in assay [16] it was 48%; in [17], 97%; in assay [18] it was 74%. The residual activity was 104% in assay [19] and 63% in assay [20].
